The whole screen tested about 360,000 compounds, of which about 7,500 (2.1%) were called active. Not shown: some 8% with an inconclusive outcome. Calls follow the shape of the dose curve; as a rule, active = well fitted cell-killing curve with a large enough effect; inconclusive = small, poorly fitted or top-dose-only effect, or effect the other way, or another doubt; inactive = no such curve, though single readings can be large or run the other way. Only a selection was taken, and actives are over-represented in it overall.
Assay: qHTS for induction of synthetic lethality in tumor cells producing 2HG: qHTS for the HT-1080-IDH1KD cell line
Details: HT-1080 IDH1 knockdown viability, ATP luminescence, 48 h; series mostly up to 46.1 µM; activity, negative = toxicity: at the top concentration
Description: Unbiased genomic sequencing for 22 glioma genomes found recurrent mutation of IDH1 on chromosome 2q33, a gene encoding the cytosolic isoform of IIDH1 associated with the tri-carboxylic acid cycle (TCA) that catalyzes the oxidative decarboxylation of isocitrate, yielding alpha-ketoglutarate and CO2 via NADP+ to NADPH conversion. Subsequent studies confirmed the recurrent IDH mutations in up to 70% of secondary gliomas and in 10% of AML cases. In addition, the somatic mutation of cancer-associated IDH1 is a point mutation resulting in various amino-acid substituents at Arginine132 (IDH1 R132), a key residue found in the enzyme's active site that when mutated, results in the loss-of-function in metabolizing isocitrate but confers a gain-of-function to produce the oncometabolite 2-hydroxyglutarate (2HG). This in effect defines IDH1 as an oncogene and provides an extraordinary opportunity to discover chemical probes against mutant IDH1 that may translate into much needed new therapies for glioma and AML patients.
This assay aims to perform a synthetic-lethal screen for chemical probes specific for 2HG-producing tumor cells using matched paired cell lines (1) HT-1080-NT fibrosarcoma cell line that overproduces 2HG and (2) HT-1080-IDH1KD cell line which has IDH1 expression knocked-down. Desirable compounds are toxic to the NT fibrosarcoma cell line but not to the IDH1KD cell line. The data in this AID corresponds to the results of the qHTS against the HT-1080 IDH1KD cell line.
[1] Dang L, Jin S, Su SM. IDH mutations in glioma and acute myeloid leukemia. Trends of Mol Med. 2010; 16(9): 387-97.
[2] Dang L et al. Cancer-associated IDH1 mutations produce 2-hydroxyglutarate. Nature. 2010; 465(7300):966.
Molecular Libraries Probe Production Centers Network [MLPCN]
NIH Chemical Genomics Center [NCGC]
Assay Submitter (PI): Lenny Dang Ph.D., Agios Pharmaceuticals
Suspensions of trypsinized HT-1080-IDH1KD cells were dispensed into white, tissue culture-treated, solid 1536-well plates at 5uL/well (750 cells/well final concentration) in RPMI medium supplemented with 5% FBS. Plates were incubated at 37 degrees C for 2 hours, after which 23 nL of compounds or DMSO were delivered to each well using a pin tool. Plates were then incubated at 37 degrees C for an additional 48 hours. CellTiter-Glo viability reagent (Promega) was dispensed into wells (2.5uL/well) and incubated at room temperature for 10 minutes. The plates were measured on a PerkinElmer ViewLux plate reader for luminescent signal (clear filter, 1 sec exp.). DMSO-treated control wells and media-only (no cells) control wells were used to normalize %Activity of identified toxic compounds; DMSO-treated wells corresponded to 0%Activity (100% viability), while media-only controls were used to normalize 100%Activity (0% viability). To minimize variability between cell lines, both HT-1080-NT and HT-1080-IDH1KD lines were dispensed and treated with identical compound series in single batches.
Concentration-response curves were fitted to the signals arising from the resulting luminescence. The concentration-effect curves were then classified based on curve quality (r2), response magnitude and degree of measured activity, and compounds were subsequently categorized based on their curve class.
Potency is read from the fitted curve at half-maximal effect.

| Structure (SMILES) | Potency | activity, negative = toxicity |
| --- | --- | --- |
| O=C1/C(=C\c2ccc([N+](=O)[O-])cc2)CS(=O)(=O)C/C1=C/c1ccc([N+](=O)[O-])cc1 | 3.66 µM (active) | – |
| O=C(CNC(=O)c1cccs1)N/N=C/c1cccc(Br)c1 | – | 16.4% (inactive) |
| COc1ccc(C=C2CCC3C(CCCC34OCCO4)C2=O)cc1 (configuration not stated) | – | -0.459% (inactive) |
| Cc1cc2c3ccccc3[nH]c(=O)n2n1 | – | 7.95% (inactive) |
| Cc1ccc(-c2nc3ccc(Cl)cn3c2Cc2ccccc2)cc1 | – | 14.3% (inactive) |
| CCCNC(=O)C1(C)CCN(C(=O)c2ccc(F)cc2Cl)C1 (configuration not stated) | – | 21.7% (inactive) |
| c1ccc2c(c1)nnn2-c1ccncc1 | – | -7.3% (inactive) |
| C[C@H](CO)N1C[C@H](C)[C@@H](CN(C)C(=O)c2cccc(F)c2)Oc2cc(-c3cncnc3)ccc2S1(=O)=O | – | 2.86% (inactive) |
| O=C(Nc1ccc(N2CCOCC2)cc1)c1cccc2c(-c3ccc(F)c(F)c3)coc12 | – | -2.43% (inactive) |
| CCOc1cccc(-n2nnnc2-c2ccc(OC)cc2)c1 | 4.61 µM (active) | – |
| CC(=O)c1ccc(Oc2cc(C)nc(-n3nc(C)cc3C)n2)cc1 | 4.61 µM (active) | – |
| CN1OC[C@@H]2CN(C(=O)c3cccnc3)[C@H](c3ccc(N4CCCCC4)cc3)C[C@@H]21 | – | 11.3% (inactive) |
| Cc1ccc(Cc2c(-c3ccccc3)nc3ccc(Cl)cn23)cc1 | – | -1.66% (inactive) |
| Cn1cnc(S(=O)(=O)N2C[C@@H](O)COC[C@@H]3O[C@H](CC(=O)NC4CCC4)CC[C@H]32)c1 | – | 25.4% (inactive) |
| COC(=O)c1ccc2nc(-c3cccc(Br)c3)c(Cc3ccc(OC)cc3C)n2c1 | – | -8.37% (inactive) |
| COc1cc2ccc(C(C)=O)c(O)c2cc1OC | – | 0.357% (inactive) |
| CC1(C)OC(=O)C2=C(C[C@@H](C3CC3)O[C@H]2c2ccc(Cl)cc2)O1 | – | 6.54% (inactive) |
| CC1(Cc2ccccc2C#N)C(=O)Nc2ccc(-c3ccc4[nH]ccc4c3)cc21 (configuration not stated) | 1.64 µM (active) | – |
| COc1ccccc1OCCOc1ccc(/C=N/n2cnnc2)cc1 | 20.6 µM (active) | – |
| O=C1NC(O)CCN1C1CC(O)C(CO)O1 (configuration not stated) | – | 7.01% (inactive) |
| COc1ccc(C(=O)N/N=C2\CCS(=O)(=O)c3ccc(F)cc32)cc1OC | 20.6 µM (active) | – |

| Structure (SMILES) | Potency | activity, negative = toxicity |
| --- | --- | --- |
| O=c1cc(-c2ccccc2)[nH]c2cc(F)ccc12 | 4.11 µM (active) | – |
| CCOC(=O)[C@]12CCC=C1N(Cc1ccccc1)C(=O)[C@H](CC(=O)N1CCCC1)C2 | – | 2.61% (inactive) |
| Cc1ccc(C(=O)N2CCCc3ccccc32)c(Cl)c1 | – | 0.883% (inactive) |
| CSc1ncc(Cl)c(C(=O)Nc2cc(C)ccc2C)n1 | – | 14.2% (inactive) |
| CC1=C(C(=O)N2CCOCC2)CC(CC(=O)NCc2cccc3ccccc23)C(=O)N1CCC1=CCCCC1 (configuration not stated) | – | -3.06% (inactive) |
| Oc1ccc(N=Nc2nccs2)c(O)c1 | 4.11 µM (active) | – |
| COc1cccc(CNC(=O)[C@@H]2CCCN2C(=O)[C@@H]2CCCN2C(=O)c2ccccc2)c1 | – | 9.12% (inactive) |
| Cc1ccccc1C1=N/C(=C/c2cccnc2)C(=O)O1 | – | 13.6% (inactive) |
| Clc1ccccc1Nc1nc(NCc2cccs2)nc2ccsc12 | – | 1.77% (inactive) |
| CCCCN(CCCC)CCC(O)c1cc2c(Cl)cc(Cl)cc2c2cc(C(F)(F)F)ccc12 (configuration not stated) | 20.6 µM (active) | – |
| COc1ccc(/C(N)=N/OC(=O)Cc2ccccc2)cc1 | – | 12.4% (inactive) |
| O=c1cc(CN2CCCCCCC2)c2c(ccc3ccccc32)o1 | – | 0.659% (inactive) |
| Cc1ccccc1C(=O)N1CCN(c2ccc(NC(=O)c3cccs3)cc2)CC1 | – | -0.779% (inactive) |
| C=CCOc1cccc(C2C(C(=O)c3ccc(C)o3)=C(O)C(=O)N2CCN2CCOCC2)c1 (configuration not stated) | – | -1.37% (inactive) |
| CC(=O)NC(c1cccc(F)c1)c1nc(-c2cccc(F)c2)cs1 (configuration not stated) | – | 0.603% (inactive) |
| COc1cc(CN2CCC(n3nccc3NC(=O)CCCc3ccccc3)CC2)ccc1O | – | -11.8% (inactive) |
| O=C(NCc1ccc(F)cc1)c1cc(C2CCCCN2C(=O)c2ccccn2)on1 (configuration not stated) | – | 23.9% (inactive) |
| CCc1nc2c(OCc3ccc(F)c(F)c3)cccn2c1N(C)C(=O)c1ccco1 | – | 0.0356% (inactive) |
| CSc1ccc(CNC(=O)C2(C)CCCN2C)cc1 (configuration not stated) | – | -1.05% (inactive) |
| Cn1cc(C(=O)c2ccc(Cl)cc2Cl)cc1C(=O)NN | – | -23% (inactive) |
| Cc1ccccc1-c1nc(NC(C)C)nc2cc(-c3ccccc3)sc12 | – | -18.6% (inactive) |

| Structure (SMILES) | Potency | activity, negative = toxicity |
| --- | --- | --- |
| CCOC(=O)CSC1=C(C#N)C(c2sccc2C)CC(=O)N1 (configuration not stated) | 1.41 µM (active) | – |
| O=C1CC(c2ccccc2)=NN1c1ccc([N+](=O)[O-])cc1 | 20.6 µM (active) | – |
| Brc1ccc(-c2noc(-c3ccccc3)n2)o1 | – | -0.934% (inactive) |
| Cc1cccc(C(=O)NC2CCN(CC(=O)Nc3cccc(Cl)c3)CC2)c1 | – | -7.44% (inactive) |
| Oc1c(Br)cccc1/C=N/Nc1c(F)c(F)c(F)c(F)c1F | – | -0.347% (inactive) |
| COC(=O)c1ccc2nc(-c3cccc(Br)c3)c(Cc3ccccc3C(F)(F)F)n2c1 | – | 7.64% (inactive) |
| CCCNC(=O)c1cc(C2CCCN(C(=O)c3ccc4c(c3)CCO4)C2)on1 (configuration not stated) | – | 9.93% (inactive) |
| Cc1cc(=O)oc2cc(OCCC[n+]3ccccc3)ccc12 | – | 7.77% (inactive) |
| OC(c1ccccc1)c1nc(-c2cnc3ccccc3c2)cs1 (configuration not stated) | – | -19.1% (inactive) |
| CSCc1nnc(NC(=O)c2ccc(S(=O)(=O)N3CCCCC3C)cc2)o1 (configuration not stated) | – | -20.2% (inactive) |
| Cc1nnc(NC(=O)CCCOc2ccccc2)s1 | – | 6.19% (inactive) |
| CCOc1ccc(Cl)cc1-c1cc(C(=O)NCc2cccs2)[nH]n1 | – | 0.448% (inactive) |
| Cn1c(Cc2cccc3ccccc23)nnc1SCC(=O)N1CCN(c2cccc(Cl)c2)CC1 | 20.6 µM (active) | – |
| CCCNC(=O)C1(C)CCCN(C(=O)c2oc3ccccc3c2C)C1 (configuration not stated) | – | 2.01% (inactive) |
| C[C@H]1CN([C@@H](C)CO)C(=O)c2cc(-c3ccccc3F)cnc2O[C@H]1CN(C)C(=O)C1CCOCC1 | – | -1.01% (inactive) |
| COc1ccccc1-c1cc(NC(C)=O)c2ncc(-c3ccc(F)cc3)n2c1 | – | -16.8% (inactive) |
| O=C(Cc1csc(Nc2nc(=S)[nH]c3ccccc23)n1)NCCCN1CCN(c2cccc(Cl)c2)CC1 | 20.6 µM (active) | – |
| CC(=O)c1ccc(OCC(=O)N(C)C2CCS(=O)(=O)C2)cc1 (configuration not stated) | – | 13.3% (inactive) |
| CCN1CCN(CC(=O)Nc2sc3c(c2C#N)CCC3)CC1 | – | 14.3% (inactive) |
| Oc1cc2c(cc1O)CN(C(=S)NCCc1ccc(Cl)cc1)CCC2 | 39.8 µM (active) | – |

Reference: PubChem BioAssay AID686971 (National Center for Advancing Translational Sciences (NCATS), 2013)
